Data as given in ChEMBL document CHEMBL3988442, “University of Dundee, Small-Polar-MMV Screening Library” (2021).
For some of these results: Potency and affinity values are given separately.

How the values were obtained:
Parameters in all cases: scale not given: direction of the effect not stated beside the values
[1] = target: Protein translocase subunit SecA (Escherichia coli (strain K12)) (UniProt P10408); assay: Assay to Identify E. coli SecA ATPase Inhibitors; format: functional; conditions: 30 µM
[2] = target: T1, Ubiquitin-activating enzyme e1, putative (Leishmania donovani (strain BPK282A1)) (UniProt E9BSI1); assay: Leishmania donovani Ubiquitin Activating Enzyme (LdE1); format: functional; conditions: 30 µM
T1 sequence (whole entry): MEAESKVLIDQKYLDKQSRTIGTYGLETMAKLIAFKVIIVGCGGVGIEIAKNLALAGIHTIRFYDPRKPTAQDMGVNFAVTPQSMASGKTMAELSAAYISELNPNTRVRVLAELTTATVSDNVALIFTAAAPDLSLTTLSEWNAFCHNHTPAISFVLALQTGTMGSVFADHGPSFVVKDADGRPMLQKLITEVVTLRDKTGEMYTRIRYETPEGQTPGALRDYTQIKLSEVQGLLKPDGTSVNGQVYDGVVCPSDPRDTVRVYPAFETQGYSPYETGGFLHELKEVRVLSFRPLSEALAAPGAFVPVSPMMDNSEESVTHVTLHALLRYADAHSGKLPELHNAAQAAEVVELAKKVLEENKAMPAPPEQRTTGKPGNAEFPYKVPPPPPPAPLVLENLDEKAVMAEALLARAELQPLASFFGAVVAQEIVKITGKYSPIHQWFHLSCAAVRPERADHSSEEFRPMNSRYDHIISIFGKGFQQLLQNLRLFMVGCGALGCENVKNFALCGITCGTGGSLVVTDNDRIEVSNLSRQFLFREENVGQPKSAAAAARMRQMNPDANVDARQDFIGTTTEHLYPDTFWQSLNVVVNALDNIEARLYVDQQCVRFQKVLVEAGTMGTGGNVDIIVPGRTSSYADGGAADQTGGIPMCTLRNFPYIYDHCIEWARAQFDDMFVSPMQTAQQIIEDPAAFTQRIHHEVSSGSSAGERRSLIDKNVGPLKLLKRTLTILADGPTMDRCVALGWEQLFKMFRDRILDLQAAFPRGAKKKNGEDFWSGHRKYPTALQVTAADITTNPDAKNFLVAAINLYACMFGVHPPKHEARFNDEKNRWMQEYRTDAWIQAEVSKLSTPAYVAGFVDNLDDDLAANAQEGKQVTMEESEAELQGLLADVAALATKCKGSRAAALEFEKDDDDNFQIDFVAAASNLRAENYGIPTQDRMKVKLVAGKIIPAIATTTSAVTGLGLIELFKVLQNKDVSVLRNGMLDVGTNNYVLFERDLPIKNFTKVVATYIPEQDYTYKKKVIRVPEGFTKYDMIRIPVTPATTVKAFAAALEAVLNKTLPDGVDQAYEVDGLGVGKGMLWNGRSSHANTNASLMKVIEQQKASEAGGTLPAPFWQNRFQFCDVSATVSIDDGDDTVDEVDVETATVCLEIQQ

[3] = target: AMP-activated protein kinase, AMPK (Homo sapiens) (UniProt P54646+O43741+P54619+Q9UGJ0+Q9Y478+Q13131+Q9UGI9); assay: AMP-dependent Kinase enzyme assay. An in vitro enzyme assay that detects ADP turnover that is directly proportional to AMPK activity. This uses naive AMPK that is activated during the assay with MK-8722; format: functional; conditions: 30 µM
[4] = target: Sialic acid-binding Ig-like lectin 9 (Homo sapiens) (UniProt Q9Y336); assay: Hs-Siglec9 ALPHAscreen SOP 20170721; conditions: 10 µM
[5] = test system: Trypanosoma cruzi; assay: Trypanosoma cruzi phosphomannomutase and mannose-1-phosphate guanylyltransferase assay; format: functional; conditions: 10 µM
[6] = target: T2, Arginase-2, mitochondrial (Homo sapiens) (UniProt P78540); assay: in vitro enzyme assay to detect the production of urea directly proportional to the activity of Arginase II; format: functional; conditions: 33.3 µM; also: in the data most compounds retested in dose-response had high values
T2 sequence (whole entry): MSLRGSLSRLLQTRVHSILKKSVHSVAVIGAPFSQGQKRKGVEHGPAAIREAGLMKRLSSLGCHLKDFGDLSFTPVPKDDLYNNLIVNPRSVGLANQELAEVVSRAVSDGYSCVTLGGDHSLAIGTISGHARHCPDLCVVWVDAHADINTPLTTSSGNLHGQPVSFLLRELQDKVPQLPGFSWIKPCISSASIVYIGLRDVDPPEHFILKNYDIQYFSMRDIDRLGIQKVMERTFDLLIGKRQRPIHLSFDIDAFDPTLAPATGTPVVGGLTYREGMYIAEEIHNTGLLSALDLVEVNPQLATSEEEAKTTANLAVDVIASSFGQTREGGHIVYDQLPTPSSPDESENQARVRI

[7] = target: T3, Proteasome subunit beta (Trypanosoma cruzi) (UniProt O96673); assay: Trypanosoma cruzi proteasome chymotrypsin-like activity (TcProtChymo) assay.; also: in the data most compounds retested in dose-response had high values; format: functional; conditions: 9.37 µM
T3 sequence (whole entry): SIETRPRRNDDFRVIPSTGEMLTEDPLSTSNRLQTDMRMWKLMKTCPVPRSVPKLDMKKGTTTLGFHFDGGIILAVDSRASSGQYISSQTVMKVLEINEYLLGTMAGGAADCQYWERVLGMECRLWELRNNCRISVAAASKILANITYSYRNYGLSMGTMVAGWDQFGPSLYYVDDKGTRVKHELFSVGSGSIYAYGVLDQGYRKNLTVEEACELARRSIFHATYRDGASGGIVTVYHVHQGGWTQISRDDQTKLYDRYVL

[8] = species on record: Homo sapiens; assay: To identify inhibition of the IFN signalling (Jak-Stat) pathway via expression of an eGFP reporter gene under the control of an IFN-stimulated response element (ISRE) containing MxA promoter.; format: functional; conditions: 30 µM
[9] = target: T4, Tyrosyl-tRNA synthetase, putative (Trypanosoma cruzi (strain CL Brener)) (UniProt Q4DSP6); assay: Trypanosoma cruzi tyrosyl tRNA synthetase (TcYRS) _High Tyrosine SOP; format: functional; conditions: 30 µM; also: in the data most compounds retested in dose-response had high values
T4 sequence (whole entry): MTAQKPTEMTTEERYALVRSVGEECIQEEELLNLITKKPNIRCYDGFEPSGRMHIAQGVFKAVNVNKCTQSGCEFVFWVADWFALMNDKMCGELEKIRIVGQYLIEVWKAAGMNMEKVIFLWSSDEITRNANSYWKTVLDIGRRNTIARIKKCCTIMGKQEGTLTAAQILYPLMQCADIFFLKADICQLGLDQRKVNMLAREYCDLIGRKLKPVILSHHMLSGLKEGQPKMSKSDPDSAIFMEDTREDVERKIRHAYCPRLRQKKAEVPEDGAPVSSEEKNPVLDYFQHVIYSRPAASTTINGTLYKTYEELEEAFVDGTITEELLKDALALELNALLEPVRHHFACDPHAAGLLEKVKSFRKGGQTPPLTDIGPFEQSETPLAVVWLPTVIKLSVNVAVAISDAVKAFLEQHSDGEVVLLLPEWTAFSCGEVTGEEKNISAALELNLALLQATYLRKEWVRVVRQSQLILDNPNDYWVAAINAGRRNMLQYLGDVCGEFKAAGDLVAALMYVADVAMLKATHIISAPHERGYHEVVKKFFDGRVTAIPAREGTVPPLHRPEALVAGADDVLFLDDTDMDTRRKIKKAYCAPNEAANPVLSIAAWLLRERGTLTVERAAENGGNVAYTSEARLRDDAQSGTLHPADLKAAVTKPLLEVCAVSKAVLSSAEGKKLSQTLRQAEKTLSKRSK

[10] = target: T4, Tyrosyl-tRNA synthetase, putative (Trypanosoma cruzi (strain CL Brener)); assay: Trypanosoma cruzi tyrosyl tRNA synthetase (TcYRS) SOP; format: functional; conditions: 30 µM
[11] = target: Chromo domain-containing protein 1 (Saccharomyces cerevisiae (strain ATCC 204508 / S288c) (Baker's yeast)) (UniProt P32657); assay: ScCHD-1 Enzyme Inhibition Assay; format: functional; conditions: 30 µM; also: in the data most compounds retested in dose-response had high values
Chain of Chromo domain-containing protein 1 (Saccharomyces cerevisiae (strain ATCC 204508 / S288c) (Baker's yeast)) (P32657 whole entry, the tested form may be a part): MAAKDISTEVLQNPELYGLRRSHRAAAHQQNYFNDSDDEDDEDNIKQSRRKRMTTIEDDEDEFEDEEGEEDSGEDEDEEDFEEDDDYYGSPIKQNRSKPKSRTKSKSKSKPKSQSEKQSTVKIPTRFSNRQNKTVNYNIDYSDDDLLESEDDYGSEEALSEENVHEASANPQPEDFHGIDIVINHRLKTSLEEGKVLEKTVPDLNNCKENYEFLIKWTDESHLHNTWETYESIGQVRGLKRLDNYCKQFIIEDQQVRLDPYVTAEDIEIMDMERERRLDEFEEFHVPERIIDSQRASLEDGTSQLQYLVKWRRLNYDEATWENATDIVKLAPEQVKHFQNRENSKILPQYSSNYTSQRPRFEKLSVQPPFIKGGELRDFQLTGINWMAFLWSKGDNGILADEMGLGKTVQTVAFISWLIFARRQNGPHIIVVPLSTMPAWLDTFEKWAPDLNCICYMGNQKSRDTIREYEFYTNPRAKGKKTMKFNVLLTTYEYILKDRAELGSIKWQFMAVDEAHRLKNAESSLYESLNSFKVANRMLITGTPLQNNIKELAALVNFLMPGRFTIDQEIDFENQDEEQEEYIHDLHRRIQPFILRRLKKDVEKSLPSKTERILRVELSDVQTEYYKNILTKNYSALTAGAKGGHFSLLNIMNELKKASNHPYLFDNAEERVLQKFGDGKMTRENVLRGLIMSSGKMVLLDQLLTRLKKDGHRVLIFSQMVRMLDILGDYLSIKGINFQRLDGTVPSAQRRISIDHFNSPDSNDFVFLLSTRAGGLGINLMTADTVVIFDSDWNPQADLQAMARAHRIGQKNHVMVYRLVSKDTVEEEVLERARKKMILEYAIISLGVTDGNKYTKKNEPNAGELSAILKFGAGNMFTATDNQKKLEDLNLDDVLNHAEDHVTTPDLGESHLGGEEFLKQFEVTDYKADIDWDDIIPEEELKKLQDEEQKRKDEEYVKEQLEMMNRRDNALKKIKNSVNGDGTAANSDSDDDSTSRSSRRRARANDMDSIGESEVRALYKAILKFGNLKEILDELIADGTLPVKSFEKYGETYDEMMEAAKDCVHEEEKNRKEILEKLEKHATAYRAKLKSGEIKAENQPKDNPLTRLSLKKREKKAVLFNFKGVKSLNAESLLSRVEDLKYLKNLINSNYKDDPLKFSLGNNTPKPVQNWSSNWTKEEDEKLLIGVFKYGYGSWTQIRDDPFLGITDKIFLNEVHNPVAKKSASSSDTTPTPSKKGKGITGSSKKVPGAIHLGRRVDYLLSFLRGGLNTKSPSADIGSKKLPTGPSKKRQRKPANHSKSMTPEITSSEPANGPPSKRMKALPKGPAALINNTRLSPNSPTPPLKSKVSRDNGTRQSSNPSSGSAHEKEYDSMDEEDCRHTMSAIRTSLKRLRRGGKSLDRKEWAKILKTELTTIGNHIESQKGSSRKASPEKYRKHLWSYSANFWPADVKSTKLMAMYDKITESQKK

Chain of Sialic acid-binding Ig-like lectin 9 (Homo sapiens) (Q9Y336 whole entry): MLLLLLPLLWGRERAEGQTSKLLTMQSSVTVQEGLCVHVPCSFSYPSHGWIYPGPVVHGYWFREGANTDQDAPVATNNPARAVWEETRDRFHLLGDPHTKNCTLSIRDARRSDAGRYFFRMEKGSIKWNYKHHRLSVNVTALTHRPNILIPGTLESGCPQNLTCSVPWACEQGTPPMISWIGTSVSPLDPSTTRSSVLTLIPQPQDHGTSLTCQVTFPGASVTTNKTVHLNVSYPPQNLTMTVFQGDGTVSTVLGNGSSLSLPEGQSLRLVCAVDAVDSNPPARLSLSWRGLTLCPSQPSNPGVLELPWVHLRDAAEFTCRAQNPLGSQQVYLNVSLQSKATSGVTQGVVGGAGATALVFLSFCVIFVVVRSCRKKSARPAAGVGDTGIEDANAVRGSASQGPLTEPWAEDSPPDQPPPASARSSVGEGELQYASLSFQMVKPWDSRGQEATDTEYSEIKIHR
Chain of Protein translocase subunit SecA (Escherichia coli (strain K12)) (P10408 whole entry): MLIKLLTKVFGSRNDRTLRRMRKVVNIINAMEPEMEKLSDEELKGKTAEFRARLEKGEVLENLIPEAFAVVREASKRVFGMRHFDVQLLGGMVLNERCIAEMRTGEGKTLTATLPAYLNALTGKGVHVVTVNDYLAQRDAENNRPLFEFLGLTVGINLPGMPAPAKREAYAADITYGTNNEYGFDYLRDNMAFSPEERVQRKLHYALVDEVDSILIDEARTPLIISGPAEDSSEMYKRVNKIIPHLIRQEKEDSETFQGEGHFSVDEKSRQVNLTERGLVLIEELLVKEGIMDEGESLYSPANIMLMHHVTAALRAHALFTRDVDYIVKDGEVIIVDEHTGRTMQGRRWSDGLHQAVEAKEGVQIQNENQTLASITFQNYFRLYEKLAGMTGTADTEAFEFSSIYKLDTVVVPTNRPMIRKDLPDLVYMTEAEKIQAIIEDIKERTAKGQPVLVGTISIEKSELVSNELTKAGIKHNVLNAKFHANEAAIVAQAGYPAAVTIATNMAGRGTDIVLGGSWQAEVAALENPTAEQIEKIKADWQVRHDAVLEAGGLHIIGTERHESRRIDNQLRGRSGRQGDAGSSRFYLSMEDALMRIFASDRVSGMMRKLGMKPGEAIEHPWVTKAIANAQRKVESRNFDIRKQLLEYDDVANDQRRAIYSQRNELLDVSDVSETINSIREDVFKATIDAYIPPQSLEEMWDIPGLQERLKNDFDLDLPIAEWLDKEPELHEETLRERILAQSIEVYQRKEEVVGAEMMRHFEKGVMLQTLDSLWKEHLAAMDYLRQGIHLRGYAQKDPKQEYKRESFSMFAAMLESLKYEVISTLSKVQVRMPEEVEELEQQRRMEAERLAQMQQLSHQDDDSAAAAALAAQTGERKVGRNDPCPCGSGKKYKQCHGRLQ

Structure (SMILES) | Percent Effect [1] [%] | Percent Effect [2] [%] | Percent Effect [3] [%] | Percent Effect [4] [%] | Percent Effect [5] [%] | Percent Effect [6] [%] | Percent Effect [7] [%] | Percent Effect [8] [%] | Percent Effect [9] [%] | Percent Effect [10] [%] | Percent Effect [11] [%]
CC1(C)CC(N2Cc3nc(N4CCOCC4)ncc3C2=O)CC(C)(C)N1 | -6.55 | 2.6 | 1.41 | 1.23 | -9.93 | 2.76 | 10.8 | 13.3 | 0 | -1.24 | -0.541
COc1cc(C(=O)N(Cc2cnn(C)c2)C(C)C)ccc1OCC(N)=O | -7.3 | 18.4 | -10.1 | -6.52 | -5.32 | 0 | 10.4 | 9.36 | 0.493 | 6.17 | -2.3
COCC1CC2(CCN(C(=O)c3occc3C)CC2)CO1 (stereo not given) | -0.186 | 2.6 | 22.5 | 0.84 | -6.61 | 4.52 | 3.65 | 5.99 | -2.12 | -1.28 | -1.99
O=S(=O)(N(Cc1ccccn1)C1CC1)N1CCCC1c1ccco1 (stereo not given) | -4.42 | 16.2 | 0.691 | 9.84 | 5.66 | -2.77 | 0.359 | 5.33 | 3.96 | 18.3 | -5.26
COc1cc(N2C[C@@H]3COC[C@]3(COc3ccc(C#N)cn3)C2)ncn1 | -3.38 | 13.5 | 2.34 | 2.33 | 4.01 | 9.24 | 12.6 | 35.9 | 4.32 | 7.69 | 1.63
CC(NC(=O)C1=NN(C)C(=O)CC1)c1ccc(Cl)cc1Cl (stereo not given) | -2.53 | 16.4 | 8.07 | 9.9 | 2.74 | 8.64 | 11.9 | 16.3 | 2.15 | 20 | -7.04
CC(C)c1nc(C(=O)NCCn2ccnc2)nn1-c1cccc(F)c1 | -6 | 15.8 | -4.38 | -4.66 | -3.46 | -6.47 | 1.1 | -1.8 | 1.48 | 6.17 | -5.42
Cc1noc(Cl)c1CCC(=O)N1CCCCC1Cn1cccn1 (stereo not given) | -5.73 | 5.26 | 1.98 | -0.589 | 1.85 | -2.37 | 9.3 | -6.24 | 3.19 | 5.2 | -7.11
CCc1nc(NCCCn2cccn2)c2c(n1)c(C)nn2C | -3.56 | 20 | -0.746 | 2.66 | 0.197 | -0.528 | 17.6 | 8.9 | 6.35 | 12.8 | -12.1
COCCNS(=O)(=O)c1cccc2c1CN(C(=O)c1ccccc1)CC2 | -6.17 | -4.17 | 4.56 | 0.0622 | -1.65 | -2.21 | 4.39 | 34.9 | -4.21 | -10.3 | 4.48
COCCCC1(CO)CCCN(CCc2ccccc2)C1 (stereo not given) | -1.32 | -2.74 | -1.63 | -2.32 | -5.09 | 0.909 | -0.887 | -2.97 | 1.07 | 2.5 | -2.34
COc1ccc(OC)c(NC(=O)N2CCCC2c2ccco2)c1 (stereo not given) | -1.78 | 5.2 | 7.39 | -2.94 | -0.888 | 1.94 | 7.83 | 13.8 | -1.06 | 3.85 | -8.44
COc1ccc2cc(C(=O)N3CCCCC3Cn3cccn3)[nH]c2c1 (stereo not given) | -8.67 | 0 | 2.23 | 5.53 | -0.562 | 2.13 | 1.86 | 2.73 | 0 | 2.44 | -1.29
CCc1ccc(S(=O)(=O)Nc2c(C)cccc2C(=O)O)s1 | -6.89 | 5.26 | -2.41 | 7.53 | 2.71 | -2.16 | 3.64 | -1.38 | 2.46 | 6.17 | 2.56
CCOC1CCN(C(=O)c2c(Cl)c3ccccc3n2C)CC1 | -2.47 | 0 | -0.042 | 1.92 | -2.43 | 3.12 | 13.4 | -2.41 | -2.73 | 11.1 | -4.88
COc1ncccc1NC(=O)N(Cc1ccc(C)o1)C1CC1 | -4.84 | 13 | 6 | 6.62 | 8.05 | -4.27 | 2.53 | 56.7 | 6.8 | 19.5 | -5.73
c1ccc(-c2cnc(CN3CCn4c(nnc4C4CC4)C3)o2)cc1 | 3.62 | 13.2 | -0.492 | 0.484 | -0.564 | 6.9 | 10 | 18.2 | 6.37 | 17.1 | -9.44
CN(C)CCN(C)C(=O)c1cnc2c(c1)nc(-c1ccccc1Cl)n2C | -6.72 | 5.41 | -0.741 | -1.85 | -0.88 | 2.23 | -1.29 | 8.57 | 9.68 | 13.6 | -3.61
Cc1nc(Nc2nccs2)cc(C2CCCN2C2CCOCC2)n1 (stereo not given) | -6.58 | 12.2 | 4.38 | 1.96 | 4.35 | -3.48 | 8.89 | 6.9 | 6.45 | 14.3 | -16.1
c1ccc2oc(CCCN3CCCC3Cn3cncn3)nc2c1 (stereo not given) | -1.49 | 0 | 0.485 | 12.2 | -1.02 | 3.51 | 5.92 | 13.6 | 7.92 | 6.1 | 7.47
